Compound activity as filed in PubChem.
Vif-A3F inh: inhibitors of Vif-A3F interaction | AID 602313 | 0.2% of 390,000 active | HeLa A3F-eYFP + Vif (tagged APOBEC3F with the HIV-1 protein that degrades it), YFP fluorescence increase | Potency, µM (titrated, usually from 46.1 µM); note: nearly all actives have a fitted effect of over 65% in size
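Fluorescence increase (Ex 488/Em 500-530) after overnight compound treatment at 37 deg C flags inhibition of Vif-driven A3F-eYFP loss in stable HeLa A3F-eYFP/Vif cells seeded overnight beforehand.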
ALOX12 inh: blocks human arachidonate 12S-lipoxygenase. AID 1671190. purified 12hLO, xylenol orange hydroperoxide absorbance. Potency, µM (titrated, usually from 108 µM), actives largely listed as inhibitors. P18054. 1.1% of 580,000 active
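Hydroperoxide product was detected by ferrous iron/xylenol orange as the 573 to 405 nm absorbance ratio. Arachidonic acid at 40 uM (final) was turned over for 30 min at room temperature by 150 nM human 12hLO, pH 7.0 Hepes buffer, after 15 min compound preincubation.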
Vif-A3G inh: inhibitors of Vif-APOBEC3G interaction; Q9HC16; HeLa A3G-eYFP + Vif (tagged APOBEC3G with the HIV-1 protein that degrades it), YFP fluorescence, overnight; Potency, µM (titrated, usually from 46.1 µM), most hits filed as inhibitors; 0.076% of 410,000 active; note: nearly all actives have a fitted effect of over 60% in size
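Read-out is eYFP fluorescence (Ex 488/Em 500-530) from Vif-expressing HeLa A3G-eYFP cells; more signal means A3G escaped Vif-mediated degradation. Cells plated overnight, compound pinned in, incubated overnight at 37 deg C.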
Akt phos inh: blocks phosphorylation of Akt | activity change, % for hits at 50 µM | 0.32% of 360,000 active | Neuro2A IGF-stimulated pAkt S473 HTRF, 20 min; stronger effect = lower value; in the data active = activity change below about -80%; inconclusive = mostly about -51% to -80%
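Single-point screen (50 µM final compound) in Neuro2A cells stimulated 20 min with 6 nM IGF at 37 deg C. After lysis, Ser473-phosphorylated Akt read by HTRF (ex 330 nm, em 615/665 nm) as the 665/615 ratio.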
S-ASM inh: human S-ASM enzyme inhibition; P17405; placental ASM, HMU-PC fluorogenic substrate, 60 min; Potency, µM (top dose mostly 57.5 µM), actives largely listed as inhibitors; 0.006% of 340,000 active
Target sequence (P17405 47-631 limits assumed): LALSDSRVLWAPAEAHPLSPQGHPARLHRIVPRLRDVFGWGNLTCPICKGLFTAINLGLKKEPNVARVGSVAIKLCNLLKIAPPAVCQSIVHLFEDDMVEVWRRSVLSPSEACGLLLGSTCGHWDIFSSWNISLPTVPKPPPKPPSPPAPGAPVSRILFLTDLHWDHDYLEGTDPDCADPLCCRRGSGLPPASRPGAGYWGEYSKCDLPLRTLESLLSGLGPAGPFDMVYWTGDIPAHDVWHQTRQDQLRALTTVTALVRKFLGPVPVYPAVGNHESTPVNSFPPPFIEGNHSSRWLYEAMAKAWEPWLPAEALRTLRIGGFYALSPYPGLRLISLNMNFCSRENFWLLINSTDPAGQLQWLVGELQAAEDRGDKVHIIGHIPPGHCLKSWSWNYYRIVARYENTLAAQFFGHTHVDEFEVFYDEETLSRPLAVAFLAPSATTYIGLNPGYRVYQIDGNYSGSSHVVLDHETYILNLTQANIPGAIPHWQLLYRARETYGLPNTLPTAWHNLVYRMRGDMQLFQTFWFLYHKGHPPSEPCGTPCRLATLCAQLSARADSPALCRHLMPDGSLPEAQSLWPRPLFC
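Human placenta-derived ASM enzyme was preincubated with compound for 10 minutes at room temperature, then given fluorogenic substrate HMU-PC0 (9 uM final) for 60 minutes at 37 °C; a pH 10 stop preceded fluorescence reading at Ex 386/Em 447 nm.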
TSG101-PTAP inh: blocks PTAP/TSG101 interaction to inhibit HIV-1 budding; Q99816; Fluorescence polarization, FITC-PTAP peptide / Tsg101 binding; Potency, µM (titrated, usually from 115 µM), most hits filed as inhibitors; 340,000 tested, under 10 active; active = well fitted inhibition curve with a large enough effect in the main read-out, with a control signal flat, not every such curve was filed as active; inconclusive = small, poorly fitted or top-dose-only effect, or effect the other way, or a change in a side signal; inactive = no such curve, though single readings can be large or run the other way
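FP read-out: FITC-PTAP peptide, 50 nM final, binding Tsg101 binding domain, 10 uM final; 20 min, r.t.; 10 mM HEPES pH 7.5, 0.15 M NaCl, 0.01% Tween 20, 3 mM EDTA, 0.1 mM TCEP.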
Numbers stand for hits; n = inactive; u = inconclusive; x = no result shown. Hits are enriched below; roughly 1.4% of the tested compounds scored in any of these assays. Unless noted, calls come from the whole dose curve; as a rule, active = well fitted curve in the direction sought with a large enough effect; inconclusive = small, poorly fitted or top-dose-only effect, or another doubt; inactive = no such curve, though single readings can be large; an effect the other way counts as inactive or inconclusive.

SMILES	Vif-A3F inh	ALOX12 inh	Vif-A3G inh	Akt phos inh	S-ASM inh	TSG101-PTAP inh
CCCNC(=O)CCc1nc(-c2ccccc2)c(-c2ccccc2)o1	x	n	x	x	x	x
CCCCN1C(=O)c2cccc3cc(O)cc(c23)C1=O	1.3µM	u	n	n	n	n
CCc1ccc(CNC(=O)c2cc3cn(C4CCCC4)cc3s2)cc1	x	4.5µM	x	x	x	x
CC(C)Cn1nc(C(=O)Nc2ccc(SC(F)F)cc2)c2ccccc2c1=O	x	n	x	x	x	x
COc1cc(OC)c(NC(=O)c2ncoc2-c2ccc(C)o2)cc1Cl	x	n	x	x	x	x
O=C1Nc2ccccc2C1CCO (stereo not drawn)	x	n	x	x	x	x
O=C(O)/C(=C/c1ccc(Cl)c([N+](=O)[O-])c1)c1ccc(S(=O)(=O)N2CCCCC2)s1	n	25µM	n	n	n	n
Cc1ccc(C)c(CS(=O)Cc2cccc(C(F)(F)F)c2)c1 (stereo not drawn)	x	n	x	x	x	x
Cc1ccccc1C(=O)N1CCC(C(=O)Nc2ccc(S(=O)(=O)N3CCCCC3)cc2)CC1	n	45µM	n	n	n	n
CCOc1cc(C(=O)Nc2cccc(Cl)c2N2CCOCC2)cc(OCC)c1OCC	x	n	x	x	x	x
CCCSc1nc(N)c(C#N)c(-c2ccc(C)cc2)c1C#N	n	n	n	-91%	n	n
COc1cc(/C=C2\SC(=S)N(NC(=O)c3ccccc3O)C2=O)ccc1O	11µM	n	n	n	u	n
CC12CCC(C(=O)N3CCCCC3)(CC1=O)C2(C)C (stereo not drawn)	n	n	n	n	n	n
COc1ccc(CCNc2oc(C(C)C)nc2C#N)cc1	x	n	x	x	x	x
COc1ccc(C)cc1Nc1nc2ccccc2nc1NS(=O)(=O)c1ccc(Cl)cc1	x	n	x	x	x	x
O/C(=C\c1nc2ccccc2[nH]1)c1cccs1	n	u	n	n	n	n
Cc1cccc(C(=O)Nc2ccccc2SCC(=O)Nc2ccc(C)c(Cl)c2)c1	n	n	n	n	n	n
Cc1ccc(S(=O)(=O)Nc2nc3ccccc3nc2Nc2cccc(S(=O)(=O)N3CCCC3)c2)cc1	7.1µM	u	n	n	n	u
CCC(=O)Nc1cccc(NC(=S)NC(=O)c2ccc(C)cc2)c1	n	n	n	n	n	n
Cc1ccc(-c2cc(C(=O)Nc3ccc(C#N)cc3)c3ccccc3n2)o1	x	12.6µM	x	x	x	x
Nc1c(C(=O)N/N=C/c2cccnc2)oc2nc(-c3ccccc3)cc(-c3ccco3)c12	10µM	u	n	n	n	u
CCCC(=O)NC(c1ccco1)c1cc([N+](=O)[O-])c2cccnc2c1O (stereo not drawn)	n	n	n	n	n	n
O=C(CCN1C(=O)/C(=C\C=C\c2ccccc2)SC1=S)Nc1ccc(C(=O)O)cc1	n	31.6µM	n	n	n	n
CCOC(=O)/C(C#N)=C/Nc1ccccc1OC	n	n	n	-98%	n	n
COc1ccc2[nH]cc(CCNc3cc(-c4cccnc4)ncn3)c2c1	x	31.6µM	x	x	x	x
SMILES	Vif-A3F inh	ALOX12 inh	Vif-A3G inh	Akt phos inh	S-ASM inh	TSG101-PTAP inh
CCOc1ccccc1C(=O)NC1(C(F)(F)F)C(=O)Nc2c1c(=O)[nH]c(=O)n2Cc1ccccc1 (stereo not drawn)	x	n	x	x	x	x
COc1ccccc1C(C)NC(=O)CN1CCN(c2ccc([N+](=O)[O-])c3cnccc23)CC1 (stereo not drawn)	x	11µM	x	x	x	x
O=C1NC(=Nc2ccc3ccccc3c2)S/C1=C/c1ccco1	u	31.6µM	n	n	n	n
Cc1c(-c2ccccc2)c(=O)oc2cc(OC(=O)N3CCOCC3)ccc12	x	n	x	x	x	x
Cc1nc(CCNC(=O)c2c[nH]c3ccccc23)cs1	x	n	x	x	x	x
CC(C)Cn1c(SC(C)C(=O)Nc2nccs2)nnc1-c1ccco1 (stereo not drawn)	x	n	x	x	x	x
CCCSc1nn(CCN(C)C)c2nc3sc4c(c3c(=O)n12)CCCC4	x	n	x	x	x	x
O=C(NCC1CC1)c1ccc(-n2ccnc2)c2ccoc12	x	10µM	n	n	x	x
CCOC(=O)Nc1cc2c(c(N)n1)N=C(c1ccccc1)CN2	22µM	n	u	n	n	n
CCN1C(=O)/C(=C/c2cnn(CC)c2C)SC1=S	n	n	n	n	n	n
O=C(CCSc1ccc(Cl)cc1)c1ccco1	n	n	n	n	n	n
COc1cccc(OC)c1C(=O)Nc1ccc(N2CCN(C)CC2)c(Cl)c1	x	n	x	x	x	x
COc1cccc(-c2nccc(NCc3cccs3)n2)c1	x	n	x	x	x	x
CCOC(=O)C1=C(CN2CCN(CC)CC2)NC(=O)NC1c1ccc(Cl)cc1 (stereo not drawn)	n	n	n	x	x	x
Cc1cc(C)n(-c2nc3c(c(=O)n(CCN4CCCCC4)c(=O)n3C)n2C)n1	x	n	x	x	x	x
Cc1cc(C)n(-c2nc3c(c(=O)n(CC(C)C)c(=O)n3C)n2CCc2ccccc2)n1	x	n	x	x	x	x
COc1ccc(-c2cc(C[C@H]3CNCC[C@H]3CC(=O)N3CCN(c4ccccc4OC)CC3)no2)cc1	x	28µM	x	x	x	x
Cc1cc(C)nc(/N=c2/ssnc2Cl)c1	u	8.91µM	n	n	n	n
c1ccc2c(CCc3c[nH]c4ccccc34)ccnc2c1	x	x	11.2µM	x	x	x
Cc1ccc(NC(=O)c2cc(N3C(=O)C=CC3=O)ccc2N2CCOCC2)cc1	n	10µM	n	n	n	n
OCc1ccc(CN2C[C@H](O)C[C@H]2c2nc(-c3ccc(F)cc3)no2)o1	x	25µM	x	x	x	x
COc1cc(CN2CCCCC2C)ccc1OC(F)F (stereo not drawn)	x	n	x	x	x	x
CC(C)CC(=O)NN	x	n	x	x	x	x
Cc1ccc(C(c2sc3nc(-c4ccco4)nn3c2O)N2CCOCC2)cc1 (stereo not drawn)	n	14µM	n	x	x	x
CCN(CC)S(=O)(=O)c1ccc(C(=O)Nc2nn[nH]n2)cc1	x	n	x	x	x	x
COc1ccc(-c2ccc(OC)cc2)cc1	n	n	n	n	n	n
Cc1ccc(N/N=C/c2ccc(C)s2)cc1	x	56µM	x	x	x	x
CCCCSc1oc(-c2ccco2)nc1S(=O)(=O)c1ccc(F)cc1	x	7.94µM	x	x	x	x
Clc1cccc(N/N=C(\Cc2nc3ccccc3[nH]2)c2ccccc2)c1	n	12.6µM	n	n	n	n
COC(=O)Nc1[nH]ncc1[N+](=O)[O-]	n	35µM	n	n	n	n
